Rows were chosen to be rich in hits. Some 4.5% of all compounds tested hit in one or more screens of this group.
PfHsp40 rescue = rescue of yeast from PfHsp40 toxicity, primary screen, S. cerevisiae, ATP luminescence; S. cerevisiae expressing PfHsp40, growth rescue; growth rescue, % at 12.5 µM; hit rate 0.68% among 340,000; AID 504582, 2011; in the data active = growth rescue above about 28%, passing the limit was not always enough;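 also: yeast W303a lacking pdr1 and pdr3 grown in galactose medium; growth measured after three days at 30 °C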
PrP UTR inh = inhibition of PrP 5' UTR reporter expression. hit rate 0.35% among 340,000. AID 488862, 2010. cell-based PrP 5' UTR mRNA reporter, plate reader. inhibition, % (concentration not given with the values); in the data active = inhibition above about 52%; also: 0 = median of the neutral control wells
Mtb FBA inh = Mtb FBA enzyme inhibitors, primary screen, biochemical, fluorescence, strain H37Rv; Fructose-bisphosphate aldolase (Mycobacterium tuberculosis (strain ATCC 25618 / H37Rv)), …; purified M. tuberculosis FBA, fluorescence read-out; inhibition, % at 1 µM; hit rate 2.3% among 360,000; AID 588726, 2011; in the data active = inhibition above about 27%;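 also: 0% = vehicle and 100% = reference inhibitor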
Target sequence (P9WQA3 whole entry, looked up): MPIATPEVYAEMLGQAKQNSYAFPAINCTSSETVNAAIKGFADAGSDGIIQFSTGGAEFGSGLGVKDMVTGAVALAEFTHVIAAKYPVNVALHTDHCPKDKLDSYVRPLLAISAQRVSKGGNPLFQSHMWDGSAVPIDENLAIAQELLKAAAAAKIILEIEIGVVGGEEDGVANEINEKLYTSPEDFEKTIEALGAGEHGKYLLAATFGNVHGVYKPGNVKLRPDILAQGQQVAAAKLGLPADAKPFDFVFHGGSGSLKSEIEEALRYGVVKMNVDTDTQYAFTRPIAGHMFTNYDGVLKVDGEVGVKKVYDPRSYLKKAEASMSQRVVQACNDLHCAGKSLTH
BJeLR viability = MLPCN primary cell-based screen for lethality selective to Ras in HRASV12 cells. inhibition, % (test concentration not listed). AID 1554, 2009. BJeLR (HRASV12) viability, CellTiter-Glo ATP luminescence, 48 h. hit rate 0.17% among 300,000; in the data active = inhibition above about 50%
PrPC surface inh = inhibitors of human cell surface prion protein PrPC, primary screen, cell-based, TR-FRET; Major prion protein (Homo sapiens), P04156; TR-FRET read-out; inhibition, % at 13.8 µM; hit rate 0.43% among 370,000; in the data active = inhibition above about 24%; also: 0% = median of the test wells and 100% = reference compound wells
GDH-TPI inh = GDH-TPI coupling enzyme inhibitors, primary screen, artefact control for M. tuberculosis FBA inhibitor project, biochemical, absorbance, full deck; hit rate 1.2% among 360,000; AID 588335, 2011; GDH-TPI coupled enzyme counterscreen, NADH absorbance; inhibition, % at 4.8 µM; in the data active = inhibition above about 30%;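 also: 0% = DMSO wells and 100% = wells lacking the enzyme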
* hit, by the source's call; nt = no result given; + = active, no number.

SMILES	PfHsp40 rescue	PrP UTR inh	Mtb FBA inh	BJeLR viability	PrPC surface inh	GDH-TPI inh
O=C(N/N=C/c1ccccn1)c1sc2ccccc2c1Cl	199*	-11	-7	3	2	35*
COc1ccc(S[C@]2(C(=O)N3CCOCC3)CC(=O)N(C(=O)CCc3ccccc3)[C@@H]2c2ccc(OC)cc2)cc1	nt	nt	nt	nt	17	nt
CCOCCOC(=O)c1[nH]c2c(c1C)C(=O)CC(c1cc(OC)c(OC)c(OC)c1)C2 (stereo unspecified)	0	-1	-3	5	13	7
Cc1cccc(NC(=O)COC(=O)CCc2ccc(S(=O)(=O)N3CCOCC3)cc2)c1C	-1	-21	0	5	8	7
Cn1c(C(=O)N2CCc3ccccc3C2)cc2c(=O)n3ccccc3nc21	1	9	73*	12	-1	10
CCOC(=O)c1c(-c2ccccc2)oc2ccc(OCC)cc12	0	-34	23	-2	3	16
CCOC(=O)[C@]12CCCC=C1N(CCCOC)C(=O)[C@@H]2CC(=O)N1CCCCC1	nt	nt	nt	nt	-9	nt
CCN(CC)Cc1c(O)ccc2c1O/C(=C\C=C\c1ccccc1)C2=O	2	-27	-10	93*	-23	13
Cc1ccc(/C=N/NC(=O)c2cc3c(s2)CCCC3)o1	1	-24	2	nt	7	40*
CN(N)C(=S)NCc1ccccc1	-1	-19	+	-1	-5	-3
CCC(=O)N1CCN(c2ccc(Cl)cc2NC(=O)c2ccc([N+](=O)[O-])o2)CC1	46*	-13	1	0	-3	7
COc1ccc(Cn2ccc3ccc(-c4ccc5ccn(Cc6cccc(F)c6)c5c4)cc32)cc1	nt	nt	nt	nt	-6	nt
c1ccc(C2Nc3ccccc3-c3nc4ccccc4n32)cc1 (stereo unspecified)	0	-4	139*	-1	0	18
COc1ccc(C(C(=O)N(C)C2CCCC2)N(Cc2ccc(F)cc2)C(=O)c2sccc2Cl)cc1OC (stereo unspecified)	nt	nt	nt	nt	2	nt
C#CCn1c(=NC(=O)c2cccs2)sc2cccc(OC)c21	1	-35	6	-3	-2	31*
O=C(Cc1ccc(Cl)cc1)NNC(=S)NC(=O)c1cccs1	5	-25	1	-17	6	-9
Cc1ccc(-n2c(N)c(S(=O)(=O)c3ccccc3)c3nc4ccccc4nc32)cc1	2	-19	33*	-5	7	7
CC(C)NC(=O)N[C@@H]1C[C@@H]2O[C@@H](CO)CC[C@@H]2O[C@@H]1CCc1ccc(-c2ccccc2F)cc1	nt	nt	nt	nt	-6	nt
COC(=O)C[C@H]1CC[C@@H]2[C@H](COc3ccc(NC(=O)c4cnccn4)cc3C(=O)N2C)O1	nt	nt	nt	nt	1	nt
C=CCN1C(=O)C(CC(=O)O)SC1=Nc1ccc(N=Nc2ccccc2)cc1 (stereo unspecified)	3	-23	-1	-1	-15	63*
CCOC(=O)[C@]12CCCC=C1N(Cc1ccc3c(c1)OCO3)C(=O)[C@H](CC(=O)NCc1ccc(C)o1)C2	nt	nt	nt	nt	5	nt
CCN(CC)S(=O)(=O)c1ccc(N2CCOCC2)c(NC(=O)C(=O)c2c(-c3ccccc3)cc3ccccn23)c1	130*	-20	-1	-8	-1	10
O=C(Nc1ccccc1Oc1ccccc1)NC1CCCCN(Cc2ccc(Cl)cc2)C1=O (stereo unspecified)	nt	nt	nt	nt	-4	nt
CC1=CC(C)(C)N(S(=O)(=O)c2ccc(C)cc2)c2ccc(C)cc21	165*	-37	-1	29	15	-8
FC(F)(F)c1ccc2c(c1)N1CCCC1CN2 (stereo unspecified)	-1	-22	4	5	-16	0
SMILES	PfHsp40 rescue	PrP UTR inh	Mtb FBA inh	BJeLR viability	PrPC surface inh	GDH-TPI inh
Cc1ccc(NC(=O)NNC(=O)c2cc3ccccc3cc2O)cc1	70*	-13	4	1	2	6
CCN(C(=O)c1cc2cc3ccc(C)cc3nc2o1)c1ccc(OC)cc1	1	-39	-4	-6	-11	19
O=c1[nH]c(CN2CCN(S(=O)(=O)/C=C/c3ccccc3)CC2)nc2cc(Cl)ccc12	97*	-37	2	-1	-2	1
O=C(Nc1ccccc1N(C(=O)c1ccco1)S(=O)(=O)c1cccs1)c1ccco1	41*	1	-1	0	-3	2
NS(=O)(=O)c1ccc(N2N=C(c3ccccc3)CC2c2ccc(F)cc2)cc1 (stereo unspecified)	3	-29	+	-6	-2	9
CN(CC(=O)Nc1c(Cl)cccc1Cl)C(=O)c1cc(-c2cccs2)nn1-c1ccccc1	-1	-29	-2	11	23	-5
O=C(O)c1ccc2c(=O)[nH]c(CCl)nc2c1	-1	-22	6	-8	0	5
O=C(/C=C/c1ccc([N+](=O)[O-])cc1)c1ccccc(=O)c1O	0	5	-8	nt	-8	21
O=C(N/N=C/c1cn(-c2ccccc2)nc1-c1cc2ccccc2o1)c1ccncc1	180*	-184	0	-6	4	8
O=C(N/N=C/c1cn(-c2ccccc2)nc1-c1cccs1)c1ccc(Cl)cc1	12	-22	5	6	0	28
Cc1ccc2[nH]c3c(NCc4ccccc4)ncnc3c2c1	nt	nt	nt	6	16	nt
O=C(OC12CCCN(C1)/C(=C/c1cccc(Cl)c1)C2)c1ccc(F)cc1 (stereo unspecified)	nt	nt	nt	nt	5	nt
COC(CN(C(=O)CCl)C(C(=O)NC1CCCC(C)C1C)c1ccc(C)cc1)OC (stereo unspecified)	0	-10	1	-3	nt	+
Nc1ccc(CCCC(=O)NCc2cccnc2)cc1	nt	nt	1	nt	4	-7
CCCCCCSc1ccc([C@H]2N[C@@](C)(C(=O)OC)[C@H]3C(=O)N(C)C(=O)[C@@H]23)cc1	39*	-18	1	13	4	-6
O=C(CN1C(=O)S/C(=C\C=C\c2ccccc2)C1=O)Nc1cccc(O)c1	2	-34	-3	-7	-5	32*
COCCOC(=O)C1=C(C)NC(=O)NC1c1cn(-c2ccccc2)nc1-c1cccs1 (stereo unspecified)	1	-10	-2	5	-3	0
COc1ccc(-c2cc(=O)[nH]c(=O)[nH]2)cc1	0	-14	-4	7	5	17
CCCCNc1c(-c2ccc(SC(C)CC)cc2)nc2ccc(Cl)cn12 (stereo unspecified)	nt	nt	nt	nt	-2	nt
CCSC1=N/C(=C\c2ccccc2)C(=O)N1	1	-28	3	14	-2	12
CCCc1nc2ccccc2c(=O)n1CC(=O)c1ccc(F)cc1	0	13	3	-2	4	-2
N#C/C(=C\c1c(N2CCCCCC2)nc2ccccn2c1=O)C(=O)NCc1ccco1	2	-20	-2	1	-8	3
O=C(Nc1cccc(Cl)c1)OCCN1CCCC12CCC(c1ccccc1)CC2 (stereo unspecified)	nt	nt	nt	nt	-6	nt
COc1cc2c(cc1OC)-c1nc3ccccc3c(=O)n1C(C)(C)C2	2	-9	5	6	-3	39*
COc1ccc(COC(=O)c2cc([N+](=O)[O-])ccc2N2CCOCC2)cc1F	1	2	-3	55*	-1	13
CC(C)(O)C#Cc1ccccc1C(=O)NC(CC(N)=O)C(=O)O (stereo unspecified)	-1	-19	2	2	-6	32*
O=C(c1ccc([N+](=O)[O-])c(CS(=O)(=O)c2ccc(Cl)cc2)c1)N1CCCC1	41*	-21	1	-1	-34	-2
O=C(O)c1ccc(-n2cccc2/C=C2/NC(=O)N(c3ccccc3)C2=O)cc1	0	-24	0	12	-5	32*
O=C(NNS(=O)(=O)c1ccccc1[N+](=O)[O-])c1cc2ccccc2cc1O	2	-15	0	12	-4	-3
CC(=O)Nc1ccc(C2CC(c3ccc(Cl)cc3)=NN2c2ccccc2)cc1 (stereo unspecified)	3	-26	27	-11	-2	0
